Results taken from PubChem BioAssay (NCI).
This is part of a sample that, as a whole, favours compounds with a hit. Of some 83,000 tested, about 20% had one in any assay.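 Assay: single dose, 48 h. Readout: percent growth (0 = no net growth; negative = cell death). Active: <10.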 Values without a mark were called inactive. Active and inactive are the calls of the source.

The compounds below were run on T-47D breast (assay: NCI-60 one-dose screen, 48 h (100 = growth as untreated, 0 = no growth, -100 = all killed)). Settings: 10 µM unless noted.

First: CCOC(=O)Nc1ccc2c3c(cccc13)-c1ccccc1-2
Second: O=C(O)c1ccc(CNS(=O)(=O)c2ccc3ccccc3c2)cc1
The growth of the first is lower: 58.7% for the first, 100% for the second.

First: CCCCCCCC[Si](OCC)(OCC)OCC
Second: CCCCNCCCN(CCCC)CCCNCCCC
The growth of the first is lower: 96.2% for the first, 105% for the second.

Compared with `CCOC(=O)c1sc(NC(=O)COc2cccc(/C=C3\CCc4cc(OC)ccc4C3=O)c2)nc1C`, `COc1ccc2cc(-c3nc4ccccc4[nH]3)c(=O)oc2c1` is higher in growth: 84.8% for the first, 92.9% for the second.

Compared with `NS(=O)(=O)N(c1cc(C(F)(F)F)cc(C(F)(F)F)c1)C1CCN(Cc2ccc(C(F)(F)F)cc2)CC1`, `O=C(O)C1CCN(S(=O)(=O)c2ccc(-c3ccccc3)cc2)CC1` is higher in growth: 29.5% for the first, 107% for the second.

Compared with `CCOC(CNCc1cc(C)c2[nH]c3ccccc3c2c1C)OCC`, `CCCn1c(N)c(C(=O)CNc2ccc(I)cc2)c(=O)[nH]c1=O` is higher in growth: 84.9% for the first, 94.9% for the second.

Going from `Oc1c(Cl)cc(Cl)c(Cl)c1Cc1c(O)c(Cl)cc(Cl)c1Cl` to `COc1cc(/C(Cl)=C/C=C/C(=O)c2c(C)[n+]([O-])c3ccc(Cl)cc3[n+]2[O-])cc(OC)c1OC`, the growth falls from 33.8% to 22.3%.

Going from `COc1cc(/C=N/NC(=O)c2ccc(C(F)(F)F)nc2Nc2cc(Cl)ccc2C)cc(OC)c1OC` to `COc1ccc2nc(-c3ccc(Cl)cc3)cc(-c3nnc(SCC(=O)Nc4ccc(C(C)=O)cc4)n3-c3ccccc3)c2c1`, the growth rises from 84.7% to 87.2%.

First: CC1Cc2ccccc2N1C(=O)c1ccc(C(=O)c2ccccc2)cc1 (stereo unspecified)
Second: CC(=O)Nc1cc(C(c2ccccc2)c2ccccc2)cc(C(c2ccccc2)c2ccccc2)c1C
The growth of the first is higher: 91.4% for the first, 24.9% for the second.

Compared with `CC[N+](CCCCCCCCCC[N+](CC)(c1ccccn1)c1ccccn1)(c1ccccn1)c1ccccn1`, `NS(=O)(=O)c1ccc(-n2ncc3c(SCc4ccccc4)ncnc32)cc1` is higher in growth: 13.8% for the first, 91.6% for the second.

First: O=C(CN1CCN(c2ccc(Cl)cc2)CC1)N1CCN(c2nnc(-c3ccc(Cl)cc3)c(-c3ccc(Cl)cc3)n2)CC1
Second: O=C1c2cccc(NCCN=Cc3ccccc3O)c2C(=O)c2c(NCCN=Cc3ccccc3O)cccc21
The growth of the first is higher: 52.4% for the first, 18% for the second.

First: Cc1nn(-c2ccccc2)c2nc(N)c(C3=NCCO3)nc12
Second: C/C(=C\CCc1ccoc1)CC/C=C(\C)CCCN1CCOCC1
The growth of the first is higher: 77.5% for the first, 27.4% for the second.

For `COC(=O)[C@H](Cc1cnc[nH]1)NC(=O)[C@@H](NC(=O)Nc1cc(C(F)(F)F)cc(C(F)(F)F)c1)C(C)C`, the growth was -63.5% [100 µM] (active).
In the case of `CNCCCn1c2c(c3ccc(F)cc3c1=O)C(=O)c1cc(OC)cnc1-2`, the growth is reported as -2.54% (active).
With `O=C(Nc1nc2ccc(OC(F)(F)F)cc2s1)c1ccc(F)cc1` the growth was -10.8% (active).
`C[C@H]1O[C@@H](O[C@H]2[C@@H](O)C[C@H](O[C@H]3[C@@H](O)C[C@H](O[C@H]4CC[C@]5(C)C6C[C@@H](O)[C@]7(C)[C@@H](C8=CC(=O)OC8)CC[C@]7(O)C6CC[C@@H]5C4)O[C@@H]3C)O[C@@H]2C)C[C@H](O)[C@@H]1O` (stereo partly specified) was tested, and the growth was -49.1% (active).

What follows are compounds tested on BT-549 breast in the same assay as above. Settings: 10 µM unless noted.

Compared with `Cc1cc(=O)[nH]c(/C(=N/Nc2ccccc2)C(=O)c2ccc(Cl)cc2)n1`, `O=C(O)c1ccc(CNS(=O)(=O)c2ccc3ccccc3c2)cc1` is higher in growth: 97.4% for the first, 104% for the second.

First: COc1cc(C2=NN(C=O)C(c3cccc(Nc4ccnc5cc(Cl)ccc45)c3)C2)cc(OC)c1OC (stereo unspecified)
Second: COc1cc(/C=N/NC(=O)c2ccc(C(F)(F)F)nc2Nc2cc(Cl)ccc2C)cc(OC)c1OC
The growth of the first is lower: 61.5% for the first, 99.6% for the second.

Going from `O=C(Nc1cccc(Cl)c1)Nc1cccc(Cl)c1` to `CCOC(=O)Nc1ccc2c3c(cccc13)-c1ccccc1-2`, the growth falls from 96.7% to 26.1%.

Going from `COc1cc2c(cc1OC)C(=O)/C(=C/c1cccc(OCC(=O)c3ccccc3)c1)C2` to `O=C(COc1ccc(/C=C2\Oc3ccc4ccccc4c3C2=O)cc1)c1ccc(Cl)cc1`, the growth falls from 49.4% to 24.7%.

First: CN(C)c1ccc(-n2nc3ccccc3n2)cc1
Second: Cc1nn(-c2nc3ccccc3s2)c(C)c1Oc1ccccc1O
The growth of the first is higher: 91.6% for the first, 63% for the second.

Going from `N[C@H](CS)C(=O)O` to `CCCn1c(N)c(C(=O)CNc2ccc(I)cc2)c(=O)[nH]c1=O`, the growth falls from 98.3% to 61.4%.

Going from `COc1ccc(N2CCN(CC(=O)N3CCN(c4nnc(-c5ccc(Cl)cc5)c(-c5ccc(Cl)cc5)n4)CC3)CC2)cc1` to `O=C(CN1CCN(c2ccc(Cl)cc2)CC1)N1CCN(c2nnc(-c3ccc(Cl)cc3)c(-c3ccc(Cl)cc3)n2)CC1`, the growth rises from 66.1% to 89.3%.

First: CCSc1ncc(Br)c(Sc2nc(N)nc3nc[nH]c23)n1
Second: Cc1nn(-c2ccccc2)c2nc(N)c(C3=NCCO3)nc12
The growth of the first is lower: 65.3% for the first, 92.6% for the second.

Compared with `CCCCCCCC[Si](OCC)(OCC)OCC`, `CCCCNCCCN(CCCC)CCCNCCCC` is lower in growth: 99.1% for the first, 97.2% for the second.

Going from `NS(=O)(=O)N(c1cc(C(F)(F)F)cc(C(F)(F)F)c1)C1CCN(Cc2ccc(C(F)(F)F)cc2)CC1` to `O=C(O)C1CCN(S(=O)(=O)c2ccc(-c3ccccc3)cc2)CC1`, the growth rises from 37.4% to 109%.

Compared with `CCOC(CNCc1cc(C)c2[nH]c3ccccc3c2c1C)OCC`, `COc1ccc2cc(-c3nc4ccccc4[nH]3)c(=O)oc2c1` is higher in growth: 76.4% for the first, 101% for the second.

Going from `Oc1c(Cl)cc(Cl)c(Cl)c1Cc1c(O)c(Cl)cc(Cl)c1Cl` to `COc1cc(/C(Cl)=C/C=C/C(=O)c2c(C)[n+]([O-])c3ccc(Cl)cc3[n+]2[O-])cc(OC)c1OC`, the growth rises from 17.2% to 36.5%.

Compared with `O=C(Nc1nc2ccc(OC(F)(F)F)cc2s1)c1ccc(F)cc1`, `COc1ccc2nc(-c3ccc(Cl)cc3)cc(-c3nnc(SCC(=O)Nc4ccc(C(C)=O)cc4)n3-c3ccccc3)c2c1` is higher in growth: 39.2% for the first, 87.5% for the second.

First: CC1Cc2ccccc2N1C(=O)c1ccc(C(=O)c2ccccc2)cc1 (stereo unspecified)
Second: CC(=O)Nc1cc(C(c2ccccc2)c2ccccc2)cc(C(c2ccccc2)c2ccccc2)c1C
The growth of the first is higher: 84% for the first, 55.5% for the second.

Compared with `CC[N+](CCCCCCCCCC[N+](CC)(c1ccccn1)c1ccccn1)(c1ccccn1)c1ccccn1`, `NS(=O)(=O)c1ccc(-n2ncc3c(SCc4ccccc4)ncnc32)cc1` is higher in growth: 19.1% for the first, 91.6% for the second.

First: C/C(=C\CCc1ccoc1)CC/C=C(\C)CCCN1CCOCC1
Second: O=C1c2cccc(NCCN=Cc3ccccc3O)c2C(=O)c2c(NCCN=Cc3ccccc3O)cccc21
The growth of the first is higher: 58.9% for the first, 49% for the second.

For `Cc1cc(C(=O)Nc2ccc3cc(CN4CCOCC4)ccc3n2)c(C)n1-c1ccccc1`, the growth was -1.74% (active).
`CCOc1cc(/C=C/C(=O)C(C(=O)/C=C/c2ccc(OC(=O)CNc3nnc(C)s3)c(OCC)c2)C(=O)CNc2nnc(C)s2)ccc1OC(=O)CNc1nnc(C)s1` was tested, and the growth was -56.2% (active).
With `CC[C@H]1CN2CCc3cc(OC)c(OC)cc3C2C[C@@H]1CC1NCCc2cc(OC)c(OC)cc21` (stereo partly specified) the growth was -11% (active).
For `COc1ccc(C2=NN(C=O)C(c3cccc(Nc4ccnc5cc(Cl)ccc45)c3)C2)cc1` (stereo unspecified), the growth was 1.59% (active).
For `COC(=O)[C@H](Cc1cnc[nH]1)NC(=O)[C@@H](NC(=O)Nc1cc(C(F)(F)F)cc(C(F)(F)F)c1)C(C)C`, the growth was -90.7% [100 µM] (active).
`CCOC(=O)c1sc(NC(=O)COc2cccc(/C=C3\CCc4cc(OC)ccc4C3=O)c2)nc1C` was tested, and the growth was -23.3% (active).
`CNCCCn1c2c(c3ccc(F)cc3c1=O)C(=O)c1cc(OC)cnc1-2` was tested, and the growth was -6.14% (active).
`C[C@H]1O[C@@H](O[C@H]2[C@@H](O)C[C@H](O[C@H]3[C@@H](O)C[C@H](O[C@H]4CC[C@]5(C)C6C[C@@H](O)[C@]7(C)[C@@H](C8=CC(=O)OC8)CC[C@]7(O)C6CC[C@@H]5C4)O[C@@H]3C)O[C@@H]2C)C[C@H](O)[C@@H]1O` (stereo partly specified) was tested, and the growth was -89.6% (active).
